Assay outcomes (PubChem BioAssay)
Only some compounds are listed: those with a hit (about 3.8% of all), similar ones and a draw of the others.
HT1080-NT tox – kills 2HG-producing HT-1080-NT fibrosarcoma cells; HT-1080-NT fibrosarcoma viability, CellTiter-Glo ATP luminescence, 48 h; hit rate 1.6% among 360,000; Potency, µM (titrated, usually from 46.1 µM), hits mostly cytotoxic; AID 686970;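 note: NT is the 2HG producing partner of a matched IDH1 knockdown line; nearly all actives have a fitted effect of over 55% in size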
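Fibrosarcoma NT cells, 750 per well in 5% FBS RPMI, were exposed to compound for 48 hours. Viability: CellTiter-Glo luminescence.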
TGFb inhibitor – inhibitors of TGF-b signaling; HepG2 CAGA-GFP TGF-b/SMAD3 reporter, GFP fluorescence, 18 h; TGF-beta stimulated, 500 pg/mL final; Potency, µM (doses to about 46.1 µM), hits mostly inhibitors; hit rate 1.2% among 410,000; note: nearly all actives have a fitted effect of over 65% in size
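Smad-responsive CAGA-GFP expression was quantified in HEPG2 cells exposed to compounds and 500 pg/mL final TGF-beta for 18 h at 37 degrees C; unstimulated wells defined full inhibition.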
HT1080 IDH1KD tx – kills HT-1080 cells with IDH1 knockdown. HT-1080 IDH1 knockdown viability, ATP luminescence, 48 h. Potency, µM (titrated, usually from 46.1 µM), most hits filed as cytotoxic. hit rate 2% among 360,000
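Viability of IDH1-knockdown HT-1080 fibrosarcoma cells was assessed by CellTiter-Glo after 48 h at 37 °C with titrated compound; concentration-effect curves were classified by fit quality and response size.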
ATXN2 expr inh – inhibitors of ATXN2 expression; HEK-293 ATXN2-luciferase reporter, luminescence, 24 h; Potency, µM (top dose mostly 57 µM), most hits filed as inhibitors; hit rate 0.72% among 360,000; AID 1745845; note: nearly all actives have a fitted effect of over 55% in size
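qHTS (up to 57 uM final) was run with 24 h compound exposure of reporter cells at 37 °C. Each well was multiplexed: SteadyGlo luminescence measured ATXN2-luciferase expression after a fluorogenic Gly-Phe-AFC viability readout (25 uM final).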
HepG2 tox – kills HepG2 cells in TGF-b inhibitor counter-screen | hit rate 0.76% among 410,000 | HepG2 CAGA-GFP viability, ATP luminescence, 18 h | Potency, µM (titrated, usually from 46.1 µM), hits mostly cytotoxic
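CellTiter-Glo luminescence gave cytotoxicity after 18 hours at 37 degrees C. The cells were HepG2 CAGA-GFP in 1% FBS DMEM, stimulated with 500 pg/mL TGF-beta after compound addition. %Activity was normalised to no-cell wells (complete cell-killing) and DMSO (no toxicity), and curves were fitted and classified.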
S2 tox – cell viability loss in ATXN counter-screen. hit rate 0.49% among 400,000. Potency, µM (series often up to 56.7 µM), hits mostly cytotoxic. S2 cells (HEK-293 line with an ATXN2-luciferase reporter) viability, CellTiter-Fluor protease fluorescence, 24 h; note: nearly all actives have a fitted effect of over 40% in size
A number is an active result; n = inactive; u = inconclusive; x = no result shown; ! = a repeat was not active; [ ] = another dose, or the depositor's remark. Calls come from the whole dose curve; as a rule, active = well fitted curve in the direction sought with a large enough effect; inconclusive = small, poorly fitted or top-dose-only effect, or another doubt; inactive = no such curve, though single readings can be large; an effect the other way counts as inactive or inconclusive.

SMILES	HT1080-NT tox	TGFb inhibitor	HT1080 IDH1KD tx	ATXN2 expr inh	HepG2 tox	S2 tox
COc1cc(NC(=O)Nc2nc(C(N)CCc3ccccc3)cs2)cc(OC)c1OC (stereo not given)	18µM	u	u	u	n	u
Cc1ccc(C)c(OCC(O)CN2CCN(CCN3C(=O)c4cccc5cccc(c45)C3=O)CC2)c1 (stereo not given)	16µM	u	u	u	n	u
COc1ccccc1NC(=O)Nc1nc(C(N)Cc2ccccc2)cs1 (stereo not given)	23µM	u	u	u	n	u
O=C(Nc1nc2c(F)cc(F)cc2s1)c1ccccn1	u	u	6.51µM	u	n	u
COc1ccc(Cl)cc1NC(=O)CSc1cn(CC(=O)N2CCCCC2)c2ccccc12	x	n	x	x	n	x
COc1ccc(C(=O)Nc2nc3ccc(OC)cc3s2)cc1	n	n	n	u	n	u
CCN(CC)S(=O)(=O)c1cc(NC(=O)Cn2ncc(Cl)c(Cl)c2=O)ccc1C	10.3µM	n	7.31µM	u	n	u
O=C(Nc1ccccc1)c1nnsc1S(=O)c1ccc(Cl)cc1 (stereo not given)	u	u	n[9.24 µM]	u	n	u
Cc1ccc(Cl)cc1N(C)C(=O)c1sc2nc3n(c(=O)c2c1C)CCCC3	x	n	x	x	n	x
O=C(NCc1cccnc1)/C(=C/c1ccc(-c2ccc(Cl)cc2)o1)S(=O)(=O)c1ccccc1	6.3µM	u	5.6µM	13µM	4.5µM	x
Cc1cnc(-n2ncc(C(=O)NCCN3CCOCC3)c2C(C)C)nc1-c1ccc(F)cc1	x	x	x	x	x	n
CCOC(=O)N1CCc2c(sc(NCc3ccc(OCC)cc3)c2C(=O)Nc2ccc(OC)cc2OC)C1	x	u	x	13µM	n	n
CC(C)(C)NCC(O)CON=C1c2ccccc2-c2ccccc21 (stereo not given)	18µM	u	15µM	n	11µM	x
Cc1ccccc1NC(=O)CSc1nc2nccnc2c(=O)n1CCc1c[nH]c2ccccc12	x	u	x	x	n	x
O=C(O)COc1ccc(/C=N/NC(=O)COc2nsnc2N2CCOCC2)cc1	n	n	n	n	n	n
O=C(CN1CCOCC1)Nc1ccc(F)cc1	n	n	n	x	n	u
CC(C)C(=O)NC(c1cccs1)c1cc([N+](=O)[O-])c2cccnc2c1O (stereo not given)	u	u	7.31µM	u	n	n
COC(=O)COc1cccc2c(=O)n(CC(=O)N3CCCCC3)ccc12	n	n	n	x	n	x
COc1ccc(OC)c(CCNC(=O)CS(=O)(=O)Cc2nc(-c3cccc(Cl)c3)oc2C)c1	x	16µM	x	u	n	u
COCCNc1nc(Oc2ccc(NC(C)=O)cc2)c2sc(-c3ccccc3)cc2n1	u	u	n	u	n	u
Cc1cc(Sc2nnc(/N=C/N(C)C)s2)c2ccccc2n1	15µM	8.9µM	18µM	x	11µM	u
CCc1ccc(NC(=O)C2CCCN(S(=O)(=O)c3cccc4cccnc34)C2)cc1 (stereo not given)	x	10µM	x	x	n	x
N[C@H](C(=O)O)[C@@H](O)c1ccc(O)c(O)c1	x	x	x	n	x	n
N=c1n(CCO)c2ccccc2n1CCOc1ccc(F)cc1	x	n	x	n	n	n
COc1ccc(N2CCN(C(=O)c3cccn3-c3nnc(N4CCCC4)s3)CC2)cc1	x	n	x	x	n	x
SMILES	HT1080-NT tox	TGFb inhibitor	HT1080 IDH1KD tx	ATXN2 expr inh	HepG2 tox	S2 tox
CC(C)c1ccc(/C=N/NC(=O)c2ccccc2Cl)cc1	7.3µM	n	6.5µM	n	n	u
COc1cccc(/C=N/NC(=O)NC23CC4CC(CC(C4)C2)C3)c1O	u	u	18µM	n	n	u
COc1ccccc1C(=O)N1CCN(c2cccc(C(F)(F)F)c2)CC1	15µM	n	9.2µM	n	n	n
CC1=Nc2ccccc2/C1=C/c1ccc(N(C)C)cc1	x	u	x	x	n	x
CCOc1ccc(NC(=O)c2cc3c(C)nc4ccccc4c3o2)cc1	u	n	u	n	n	n
COc1ccccc1-c1nnc2sc(-c3cnccn3)nn12	n	n	n	n	n	n
C=CCn1c(CNc2ccccc2)nnc1SCC(=O)N/N=C/c1ccccc1O	u	u	u	18µM	n	n
CC(C)(C)OC(=O)N1CCC(CC2CC(c3cccc(Br)c3)=NO2)(C(=O)NCC2CCCCC2)CC1 (stereo not given)	n	u	n	n	n	n
NC(=O)NN=Cc1ccc([N+](=O)[O-])o1	x	x	x	n	x	x
COc1cc(C)cc(C(=O)C=Cc2ccccc2)c1O	23µM	u	u	n	n	n
CCC(=O)N(CC)C1=C(O)c2ccccc2C(=O)C1=O	n	n	u	n	n	x
N#Cc1cc2cc3c(cc2nc1N1CCCCC1)OCCO3	n	n	n	n	n	n
O=C(CSc1nc(-c2cccs2)cc(C(F)(F)F)n1)Nc1cc(OCC(F)(F)F)cc([N+](=O)[O-])c1	u	n	16µM	u	n	16µM
C=CCN1[C@@H](C(C)C)COCCS1(=O)=O	x	n	x	x	n	x
O=C(NCCCN1CCN(c2ccccc2F)CC1)c1ccc2nc(CCc3ccccc3)oc2c1	x	u	x	x	11µM	x
COc1ccc(-c2nc3ccccc3o2)cc1NC(=O)C(C)(C)Oc1ccc(Br)cc1	x	n	x	n	n	n
CCCCCOC(=O)Nc1nc(=O)n([C@@H]2O[C@H](C)[C@@H](O)[C@H]2O)cc1F	x	x	x	n	x	n
O=C1C2C3C=CC(CC3)C2C(=O)N1/N=C/c1c[nH]c2ccccc12 (stereo not given)	n	n	n	n	n	u
COC(=O)C1=CN(c2ccc(C)cc2)C(N)=C(C#N)C1c1ccccc1F (stereo not given)	n	x	u	x	x	x
O=S(=O)(c1ccc(NC(=S)NCc2cccnc2)cc1)N1CCCCC1	u	u	10µM	x	n	u
CC(=O)O[C@@H]1CC2C3CCc4cc(OC(=O)c5ccccc5)ccc4C3CCC2(C)[C@H]1OC(C)=O (stereo not given in full)	x	x	x	n	x	n
COCC(=O)Nc1c(C(=O)Nc2ccc3c(c2)OCO3)oc2ccccc12	n	n	n	n	n	n
NC1CCc2ccccc21 (stereo not given)	x	n	x	x	n	x
Cc1ccccc1S(=O)(=O)N1CCN(c2nc(-c3cccs3)nc3ccccc23)CC1	n	x	n	x	x	x
Cc1cc(Br)ccc1NC(=O)CNC(=O)Cn1ncc(Cl)c(Cl)c1=O	3.66µM	n	2.59µM	4.74µM	n	3.36µM
SMILES	HT1080-NT tox	TGFb inhibitor	HT1080 IDH1KD tx	ATXN2 expr inh	HepG2 tox	S2 tox
NCc1c[nH]c(=S)n1[C@H]1CCc2c(F)cc(F)cc2C1	x	x	x	n	x	x
COCC(=O)Nc1cc(C(=O)N2CC3CCC2C3)c2c(c1)nc(-c1ccncc1)n2C (stereo not given)	x	x	x	x	x	n
CNC1=C(N(C(C)=O)c2ccc(Br)cc2)C(=O)c2ccccc2C1=O	1.8µM	3.5µM	1.8µM	u	2.8µM	x
CC(=O)c1ccc(NC(=O)C(C)OC(=O)/C=C/c2ccco2)cc1 (stereo not given)	16µM	n	u	n	n	n
COC(=O)C1=CN(c2ccc(F)cc2)C(N)=C(C#N)C1c1ccc(-c2ccccc2)cc1 (stereo not given)	10µM	x	10µM	x	x	x
O=[N+]([O-])c1cc(Cl)cc(/C=N/Nc2nc3ccccc3s2)c1O	21µM	n	18µM	u	n	u
